# In all, about 190,000 compounds went through this assay and about 930 (0.49%) were called active.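 How the source made its calls: active means z-score of insulin promoter reporter brightness in nuclei below -3 at 5 µM, with at least 500 cells counted; inconclusive means wells with under 500 cells, flagged as toxic or sparse; inactive means the rest.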 Some of the results follow. Measured potencies and affinities stand elsewhere.
# Assay: insulin promoter down-regulators in MIN6 cells, imaging, high-content screening, mouse beta cells (AID 1628)
# Conditions: MIN6 insulin promoter GFP reporter, at 5 µM, hits give low values
row,Compound,z-score
1,COc1ccc(C(=O)c2sc3nc(-c4ccccc4)ccc3c2N)cc1OC,5.8 (inactive)
2,COc1ccc(N(C)S(=O)(=O)c2cccc(C(=O)Nc3nc4ccccc4[nH]3)c2)cc1,-3.07 (active)
3,Cc1nn(C)cc1N1C(=O)c2cccc3c(N)ccc(c23)C1=O,5.94 (inactive)
4,CCCCn1c(CN2CCN(c3cccc(Cl)c3)CC2)nc2c1c(=O)n(C)c(=O)n2C,-5.64 (active)
5,CCc1ccc(N2CC(O)(c3cccs3)[N+]3=C2SCCC3)cc1 (configuration not stated),-3.76 (active)
6,COc1ccc2cc3cc(C(=O)NCc4ccccn4)oc3nc2c1,3.32 (inactive)
7,CCOc1ccccc1N=C1NC(=O)CS1,-6.97 (active)
8,CNC(=S)Nc1ccc([N+](=O)[O-])cc1,4.22 (inactive)
9,Cc1ccc(C(=O)Nc2ccccc2C(=O)NCc2ccco2)cc1S(=O)(=O)N1CCCCC1,-3.27 (active)
10,COc1c2ccoc2nc2c(OC)c(O)ccc12,-0.14 (inactive)
11,CCOc1ccc(-n2c(=O)c3c4c(sc3n(CC(=O)NCC3CCCO3)c2=O)CCC4)cc1 (configuration not stated),1.12 (inactive)
12,CN(C)C(=O)C1C2NC(=S)N(c3cccc(Cl)c3)C1(C)Oc1ccc(Cl)cc12 (configuration not stated),3.51 (inactive)
13,COCCCn1cc(C(=O)c2cc(Br)ccc2O)cc(C#N)c1=O,2.45 (inactive)
14,C=C(C)Cn1c(CCCNC(=O)CC)nc2ccccc21,0.76 (inactive)
15,CN(c1cccc(Cl)c1)S(=O)(=O)c1cccc(C(=O)NC2=NCCS2)c1,3.48 (inactive)
16,O=C(CCl)Nc1cccc2ncccc12,4.01 (inactive)
17,Cc1cc(NC(=O)C2CC(=O)OC2c2ccccc2)no1 (configuration not stated),-4.4 (active)
18,Cc1ccc(-n2cc(-c3ccc([N+](=O)[O-])cc3)[nH]c2=S)c(C)c1,-6.17 (active)
19,Cc1nnsc1C(=O)N/N=C/c1ccc2ccccc2c1O,-4.07 (active)
20,CCn1cc(C(=O)O)c(=O)c2cnc(N3CCN(C(=O)Nc4cccc5ccccc45)CC3)nc21,-5.9 (active)
21,COc1ccc(C(=O)CSc2nnc(Cn3cnc4ccccc43)o2)cc1,-3.47 (active)
22,O=C(NCc1ccccn1)C(=O)NCC(c1ccco1)N1CCN(c2ccc(F)cc2)CC1 (configuration not stated),1.32 (inactive)
23,CCOc1cccc(-c2nnc3sc(-c4cc(OC)c(OC)c(OC)c4)nn23)c1,-3.61 (active)
24,CC(/C=C/c1ccco1)=N\NC(=O)C(O)c1ccccc1 (configuration not stated),-4.52 (active)

row,Compound,z-score
1,N#Cc1ccc(-c2ccc(Cl)cc2)nc1SCC(=O)c1cccc(Cl)c1,6.91 (inactive)
2,C=CCN1C=CC(=CC=C(C#N)C#N)C=C1,3.27 (inactive)
3,CCn1cc(C(=O)O)c(=O)c2cc(F)c(N3CCN(C)CC3)cc21,-0.61 (inactive)
4,COc1ccc2nc(N/C(N)=N/C(=S)Nc3ccccc3)nc(C)c2c1,2.22 (inactive)
5,CC(C)OC(=O)CN1C(=O)S/C(=C/c2ccc(N3CCCCC3)o2)C1=O,6.58 (inactive)
6,OC1(c2cn(Cc3ccccc3)nn2)CCCCC1,5.88 (inactive)
7,CCCCN(C)CC(O)Cn1cc(/C=C/C(=O)c2cccs2)c2ccccc21 (configuration not stated),4.79 (inactive)
8,Cc1ccn2c(NC3CCCCC3)c(C)nc2c1,3.89 (inactive)
9,Oc1ccc(CN2CCC(Cc3ccccc3)CC2)c2cccnc12,-5.12 (active)
10,O=C1Nc2ccc(NS(=O)(=O)c3cccs3)c3cccc1c23,1.61 (inactive)
11,O=C1CCCC(O)=C1C=NCCc1ccccc1,3.02 (inactive)
12,Cc1nc(Cl)c2c(n1)NC1=C(O2)C(=O)CCC1,-4.1 (active)
13,COc1ccc(NC(=O)CCC(=O)OCc2ccc(Br)cc2)cc1,-5.13 (active)
14,C=CCNC(=O)C1CCN(S(=O)(=O)c2ccc(Br)cc2)CC1,3.14 (inactive)
15,CC1Cc2ccccc2N1S(=O)(=O)c1cccs1 (configuration not stated),-6.66 (active)
16,CC1=Nc2ccccc2/C1=C/c1sc(=S)n(-c2cccc(C(=O)O)c2)c1O,3.2 (inactive)
17,CC1CN(C(=O)CCn2c(=O)oc3ccccc32)CC(C)O1 (configuration not stated),8.04 (inactive)
18,COc1cc(/C=C(\C#N)c2nc3ccccc3o2)ccc1O,4.56 (inactive)
19,Cc1ccccc1-n1ncc2c(SCC(=O)NCc3cccs3)ncnc21,3.57 (inactive)
20,COc1ccc(-c2ccc3c(N)c(C(=O)c4cccc(OC)c4)sc3n2)cc1,4.07 (inactive)
21,CC(C)Cn1c(N)c(C(=O)COC(=O)c2ccc3c(c2)OCCO3)c(=O)n(C)c1=O,-4.98 (active)
22,Cc1c(NC(=O)CN2CCN(c3ccc([N+](=O)[O-])cc3)CC2)c(=O)n(-c2ccccc2)n1C,-3.45 (active)
23,CCC(C)(C)n1nnnc1C(c1cccc(C#N)c1)N1CCN(c2cccc(C)c2C)CC1 (configuration not stated),-3.1 (active)
